These results are taken from PubChem BioAssay (NCATS).

“And” between values parts separate entries of the source, which are not always exact repeats. Equal values may be shown once. Records with an inconclusive call do not appear. Values without a mark were called inactive. The source made the active and inactive calls. Calls follow the shape of the dose curve; as a rule, active = well fitted inhibition curve with a large enough effect; inconclusive = small, poorly fitted or top-dose-only effect; inactive = flat fitted curve, though single readings scatter.

For experiment [1], the system named is N140. The experiment can be described thus: qHTS profiling for inhibitors of Plasmodium falciparum proliferation (AID 504749). Also: potency is read from the fitted curve at half-maximal effect. The settings on record: P. falciparum in erythrocytes, SYBR Green DNA, 72 h; series mostly up to 28.7 µM. In short, it runs like this: (§1)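 Each compound contacts P. falciparum-infected red blood cells for 72 h at 37 C; lysis buffer (Tris, EDTA, saponin, Triton X, SYBR Green I) is added and fluorescence measured next morning; values normalized to controls.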

Experiment [2] has as its system P93_24. The experiment is described as above. As to conditions: P. falciparum in erythrocytes, SYBR Green DNA, 72 h; series mostly up to 28.7 µM. In short, it runs like this: as §1
In experiment [3] the test system is P94_40. The experiment is described as above. As to conditions: P. falciparum in erythrocytes, SYBR Green DNA, 72 h; series mostly up to 28.7 µM. In a few lines: as §1
In experiment [4] the test system is PAD. The experiment is described as above. As to conditions: P. falciparum in erythrocytes, SYBR Green DNA, 72 h; series mostly up to 28.7 µM. In short, it runs like this:
as §1

The subject of experiment [5] is PC15. The experiment is described as above. The settings on record: P. falciparum in erythrocytes, SYBR Green DNA, 72 h; series mostly up to 28.7 µM. In a few lines: as §1
Experiment [6] relates to PC26. The experiment is described as above. The settings on record: P. falciparum in erythrocytes, SYBR Green DNA, 72 h; series mostly up to 28.7 µM. In a few lines:
as §1

Experiment [7] has as its system PC49. The description is as above. As to conditions: P. falciparum in erythrocytes, SYBR Green DNA, 72 h; series mostly up to 28.7 µM. In a few lines: as §1
For experiment [8], the system named is SC27B. Described as above. The settings on record: P. falciparum in erythrocytes, SYBR Green DNA, 72 h; series mostly up to 28.7 µM. In short, it runs like this:
as §1

In experiment [9] the test system is TAB109. The experiment is described as above. The settings on record: P. falciparum in erythrocytes, SYBR Green DNA, 72 h; series mostly up to 28.7 µM. In short, it runs like this:
as §1

Experiment [10] deals with TAB113. Described as above. The settings on record: P. falciparum in erythrocytes, SYBR Green DNA, 72 h; series mostly up to 28.7 µM. In a few lines: as §1
Experiment [11] concerns TAB165. The description is as above. As to conditions: P. falciparum in erythrocytes, SYBR Green DNA, 72 h; series mostly up to 28.7 µM. In short, it runs like this: as §1
Experiment [12] concerns W2. The description is as above. As to conditions: P. falciparum in erythrocytes, SYBR Green DNA, 72 h; series mostly up to 28.7 µM. In short, it runs like this: as §1
Experiment [13] has as its system HEK293. Briefly: Cytotoxic Profiling of Annotated Libraries Using Quantitative High-Throughput Screening (AID 1296008). Also: potency is read from the fitted curve at half-maximal effect. As to max response: % is scaled to controls: 0 for no effect and ±100 for the full control effect. As to conditions: Five cell lines viability, CellTiter-Glo ATP luminescence, 48-72 h; max response: active compounds read low. In a few lines: (§2)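 Cells exposed to compounds for 48 or 72 hr at 37 degrees Celsius. Viability read as ATP-coupled luminescence with CellTiter-Glo after 10 min at room temperature.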

Experiment [14] deals with HaCat. The description is as above. The settings on record: Five cell lines viability, CellTiter-Glo ATP luminescence, 48-72 h; max response: active compounds read low. In short, it runs like this: as §2
The subject of experiment [15] is KB-3-1. The description is as above. The settings on record: Five cell lines viability, CellTiter-Glo ATP luminescence, 48-72 h; max response: active compounds read low. In short, it runs like this:
as §2

The subject of experiment [16] is NIH3T3. Described as above. As to conditions: Five cell lines viability, CellTiter-Glo ATP luminescence, 48-72 h; max response: active compounds read low. In a few lines:
as §2

In experiment [17] the test system is HACAT. Briefly: qHTS assay to identify novel small-molecules to repurpose for Merkel cell carcinoma treatment (AID 1296009). The settings on record: MCC and control cell lines, CellTiter-Glo viability, 72 h; at 44.8 µM (top of the series) unless noted. In a few lines:
(§3)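 Dose-response viability screen; 72 hr exposure at 37 degree celsius; CellTiter-Glo added, 10 min room temperature, luminescence read; RLUs scaled between no-cell and DMSO wells.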

Experiment [18] deals with HEK293T. The description is as above. As to conditions: MCC and control cell lines, CellTiter-Glo viability, 72 h; at 44.8 µM (top of the series). In a few lines:
as §3

In experiment [19] the test system is CRL-7250. The description is as above. As to conditions: MCC and control cell lines, CellTiter-Glo viability, 72 h; series mostly up to 44.8 µM. In short, it runs like this:
as §3

Experiment [20] relates to CRL-7250. The experiment can be described thus: Cytotoxic Profiling of Annotated Libraries Using Quantitative High-Throughput Screening (AID 1296008). Also: potency is read from the fitted curve at half-maximal effect. As to max response: % is scaled to controls: 0 for no effect and ±100 for the full control effect. The settings on record: Five cell lines viability, CellTiter-Glo ATP luminescence, 48-72 h; max response: active compounds read low. In short, it runs like this: as §2
Also: nearly all actives have a fitted effect of over 60% in size.

In the case of `COc1ccccc1N1CCNCC1`, the Potency result in experiment [1], in experiment [2], in [3], in experiment [4], in [5] and in experiment [6] was “inactive” each time. Also, the Potency entry in experiment [7], in [8], in experiment [9], in experiment [10], in experiment [11] and in [12] was “inactive” in each case. For the same compound, the compound was classed as inactive in experiment [13], in experiment [14], in experiment [17] and in experiment [18]. Also, the values for the max response in experiment [15] and in experiment [16] were -11% and -4.83%, respectively.
As to `CCCCCOC(=O)Nc1nc(=O)n([C@@H]2O[C@H](C)[C@@H](O)[C@H]2O)cc1F`, the result in experiment [19] was inactive.
For `O=C(O)P(=O)(O)O`, the max response in experiment [15] is -7.16%. Also, the compound was classed as inactive in [19].
As for `CCC1(C2=NCCN2)Cc2ccccc2O1` (stereo not drawn), the Potency in experiment [1] was 12.6 µM (active); in [3], 12.6 µM (active); in experiment [11], 11.2 µM (active); in [12], 3.79 µM (active). Further, the Potency result in experiment [4], in experiment [5], in [6] and in [7] was “inactive” each time. In addition, the max response is -2.42% in experiment [20], 2.14% in [13] and -1.86% in [16].
Turning to `C[C@@H](O)[C@H]1C(=O)N2C(C(=O)O)=C(S[C@@H]3CN[C@H](C(=O)N(C)C)C3)[C@H](C)[C@H]12`, the outcome in [19] was inactive.
On to `Cc1ccnc2c1NC(=O)c1cccnc1N2C1CC1`, for which the call in experiment [19] was inactive.
On the same count and under the same terms, the entry for `Cc1nc2n(c(=O)c1CCN1CCC(c3noc4cc(F)ccc34)CC1)CCC[C@H]2O` is “inactive [at 17.4 µM]”; for `CC(C)(C(=O)O)c1ccc(C(O)CCCN2CCC(C(O)(c3ccccc3)c3ccccc3)CC2)cc1` (stereo not drawn) it is “inactive”.
The same measure, in the same setting: the entry for `CC(CN(C)C)CN1c2ccccc2CCc2ccccc21` (stereo not drawn) is “inactive”.
For `c1ccc(C2CC2)c(OCC2=NCCN2)c1`, the Potency entry in experiment [1], in experiment [2], in experiment [3], in experiment [4], in experiment [5] and in [6] was “inactive” in each case. The Potency entry in experiment [7], in [8], in experiment [9], in experiment [10] and in experiment [11] was “inactive” in each case. Also, in [12], the Potency was 13.5 µM (active). In addition, the max response in experiment [13] is -2.25%; in experiment [15], 1.77%; in experiment [16], -5.7%. For the same compound, the compound was classed as inactive in experiment [14] and in experiment [17].
`CO[C@]12CC[C@@]3(C[C@@H]1[C@](C)(O)C(C)(C)C)[C@@H]1Cc4ccc(O)c5c4[C@@]3(CCN1CC1CC1)[C@H]2O5`: the Potency in experiment [13] was 21.5 µM (active).
Regarding `Oc1cc(Cl)ccc1Oc1ccc(Cl)cc1Cl`, the Potency in experiment [1] was 3.16 µM (active); in experiment [2], 6.31 µM (active); in [3], 4.47 µM (active); in experiment [4] it was 5.01 µM (active); in experiment [5], 7.08 µM (active); in experiment [6], 7.57 µM (active). The Potency in experiment [7] is 12.6 µM (active); in experiment [8], 4.47 µM (active); in [9] it was 10 µM (active); in experiment [10], 4.47 µM (active); in experiment [11], 3.55 µM (active); in experiment [12], 3.38 µM (active). For the same compound, the Potency in experiment [20] was 39.4 µM (active); in experiment [13], 22.1 µM (active). Further, the max response in experiment [15] was 3.49%.
Turning to `CCOC(=O)C1(c2ccccc2)CCN(CCC(C#N)(c2ccccc2)c2ccccc2)CC1`, the Potency in experiment [1] was 3.55 µM (active); in experiment [2], 3.55 µM (active); in [3] it was 3.16 µM (active); in [4] it was 2.51 µM (active); in [5], 12.6 µM (active); in experiment [6] it was 6.75 µM (active). The Potency in experiment [8] was 2.82 µM (active); in [9], 3.16 µM (active); in [10], 2.24 µM (active); in [11], 2.51 µM (active); in experiment [12], 4.78 µM (active); in experiment [13], 7.5 µM (active). Moreover, the max response in experiment [14] was -18.2%; in [15], -29%; in [16], -8.7%.
As to `CNC(=O)N1N=C(c2ccc(N)cc2)c2cc3c(cc2CC1C)OCO3` (stereo not drawn), the Potency in experiment [13] is 23.1 µM (active). For the same compound, the max response was -13.3% and -0.52% in experiment [14]; -39.3% in experiment [16].
